Assay outcomes from PubChem BioAssay.
In the library only some 10% were active in any assay of this set; here they are far more common.
ELG1 DNA repair = ELG1-dependent DNA repair inhibition; HEK293T ELG1-luciferase reporter, luminescence, 16 h; DNA damage induced by 5-fluorouridine; Potency, µM (doses to about 46.1 µM), without a hit: at the highest dose activity change, negative = inhibition, hits mostly inhibitors; 2.3% of 330,000 active; further: on the % scale 0 is the no-effect control and ±100 the full control effect; nearly all actives have a fitted effect of over 55% in size
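Quantitative HTS, concentration-response format. 2,000 cells/well co-treated with 5-fluorouridine and compound, 16 hr in 5% CO2 at 37 °C; ONE-Glo luminescence read after 30 min.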
MCF10A rerep = DNA re-replication induction in MCF 10a cells; MCF 10A DNA re-replication, Hoechst nuclear intensity, 48 h; Potency, µM (top dose mostly 46.1 µM), without a hit: top-dose activity, positive = re-replication, most hits filed as activators; 2.9% of 350,000 active; AID 624296; further: % of control where 0% means no effect; nearly all actives have a fitted effect of over 50% in size
VP16 counter = Gal4-VP16 reporter inhibition counter-screen | Potency, µM (doses to about 53.6 µM), for the others: top-dose activity, negative = inhibition, most hits filed as inhibitors | 3.5% of 310,000 active | Drosophila S2 Gal4-VP16 UAS-luciferase, luminescence, 20 h;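 further: Gal4-VP16 expression switched on by copper sulfate through the metallothionein promoter; on the % scale 0 is the no-effect control and ±100 the full control effect; nearly all actives have a fitted effect of over 50% in size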
RORgamma inh = inhibitors of mouse ROR gamma transcriptional activity | Drosophila S2 Gal4-RORgamma UAS-luciferase reporter, 20 h | Potency, µM (top dose mostly 53.6 µM), for inactives: top-dose activity change, negative = inhibition, actives largely listed as inhibitors | 5.4% of 310,000 active | AID 2551; further: on the % scale 0 is the no-effect control and ±100 the full control effect; nearly all actives have a fitted effect of over 60% in size
Target sequence (P51450 whole entry, looked up, the tested form may be a part): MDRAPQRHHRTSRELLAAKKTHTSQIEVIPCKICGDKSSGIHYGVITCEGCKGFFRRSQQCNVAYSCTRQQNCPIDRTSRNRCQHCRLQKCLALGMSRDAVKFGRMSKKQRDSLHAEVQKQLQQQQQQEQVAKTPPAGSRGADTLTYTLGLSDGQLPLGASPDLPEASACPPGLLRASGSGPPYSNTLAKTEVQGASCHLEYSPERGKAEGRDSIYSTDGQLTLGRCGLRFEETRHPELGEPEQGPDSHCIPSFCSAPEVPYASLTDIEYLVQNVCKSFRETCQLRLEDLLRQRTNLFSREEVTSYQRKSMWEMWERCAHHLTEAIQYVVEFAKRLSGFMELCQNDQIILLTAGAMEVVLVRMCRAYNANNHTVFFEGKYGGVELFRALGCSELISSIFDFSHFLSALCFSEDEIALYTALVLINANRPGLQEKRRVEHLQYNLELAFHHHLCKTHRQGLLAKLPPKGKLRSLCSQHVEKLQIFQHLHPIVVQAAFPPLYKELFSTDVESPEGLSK
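Drosophila Schneider cells stably carrying a metallothionein-driven Gal4 DBD–ROR gamma fusion and a UAS-Photinus luciferase reporter were exposed to compound for 1 hr, then induced with copper sulfate (700 uM final) for 20 hr at ambient temperature before luminescence reading.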
SW480 rerep = inducers of DNA re-replication in SW480 colon cancer cells; 1.8% of 340,000 active; SW480 DNA re-replication, Hoechst DNA content imaging, 48 h; Potency, µM (top dose mostly 46.1 µM), without a hit: at the highest dose re-replication activation, hits mostly activators; further: % of control where 0% means no effect; nearly all actives have a fitted effect of over 55% in size
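DNA re-replication was detected as more nuclei of elevated Hoechst intensity after 48 hr exposure to compound (23 nL pinned per well of 250 cells).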
Numbers without * were called inactive; ? = inconclusive; · = no result shown; [ ] = dose if it differs, or a comment. The call rests on the fitted dose curve; in most records, active means well fitted curve in the direction sought with a large enough effect; inconclusive means small, poorly fitted or top-dose-only effect, or another doubt; inactive means no such curve, though single readings can be large; an effect the other way counts as inactive or inconclusive. Potency means the concentration at half of the fitted maximal effect.

SMILES | ELG1 DNA repair | MCF10A rerep | VP16 counter | RORgamma inh | SW480 rerep
Cc1cccc(C(=O)OCC(=O)Nc2nnc(-c3ccccc3)o2)c1O | -3% | 11% | · | · | 3%
Cc1cc(C)c2sc(NNC(=O)c3ccc(S(=O)(=O)N4CCc5ccccc5C4)cc3)nc2c1 | 1% | ? | 5µM* | 4.5µM* | 5.2µM*
CN1CCN(C(=O)C2=C[C@@H](c3ccc4c(c3)OCO4)C[C@@H](OCc3ccc(CO)cc3)O2)CC1 | 11% | -1% | -1% | -7% | -8%
COCCNc1ncnc2c1[nH]c1ccccc12 | 15µM* | 6% | -7% | 21% | -16%
CC(=O)NC1=NN(C(C)=O)C(C)(c2cccs2)S1 (configuration not stated) | -10% | 1.3µM* | -12% | -3% | 12µM*
S=c1[nH]nc(-c2ccc(Cl)cc2Cl)n1-c1ccc(Cl)cc1 | 0% | -1% | ? | 6.3µM* | 1%
COc1ccc(-c2cn3cc(C)ccc3n2)cc1F | ? | 24% | 4µM* | 2µM* | ?
CNC(=S)Nc1ccc([N+](=O)[O-])c(C)c1 | 9% | 1% | ? | 10µM* | 2%
O=C(c1cccc(C(=O)N2CCN(c3ncccn3)CC2)c1)N1CCN(c2ncccn2)CC1 | -9% | -1% | -12% | 0% | -8%
On1nnc2ccccc21 | · | 0% | -1% | 24% | 2%
Cn1cnc2c1c(=O)n(Cc1cccc(F)c1)c(=O)n2C | -7% | -3% | 4% | -28% | -7%
COc1ccc(OC)c(S(=O)(=O)NCC(c2ccc3c(c2)OCO3)N2CCOCC2)c1 (configuration not stated) | 3% | 0% | · | · | 1%
Cc1ccc(S(=O)(=O)CCC(=O)Nc2cc(Cl)ccc2-n2cncn2)cc1 | 4% | -8% | · | · | 22%
CCn1c(C)nc2cc(S(=O)(=O)C(F)(F)F)ccc21 | -15% | -2% | ? | ? | -2%
O=C1N/C(=N\c2ccccn2)SC1Cc1ccccc1Cl (configuration not stated) | -2% | ? | 1µM* | 0.71µM* | 15%
O=C(COc1ccc2c(-c3ccccc3)cc(=O)oc2c1)Nc1ccc(CCO)cc1 | ? | 2% | ? | 13% | -20%
FC(F)(F)c1cnc(-n2cc[nH]c2=S)c(Cl)c1 | -6% | -2% | -3% | -42% | -5%
COc1cc(/C=N/NC(=O)NC23CC4CC(CC(C4)C2)C3)ccc1OCC(N)=O | ? | 10% | -7% | 14% | -16%
Nc1cc(C(=O)OCC(=O)NCCNC(=O)COC(=O)c2ccc(Cl)c(N)c2)ccc1Cl | -5% | 0% | -5% | 41% | -7%
COCCN(CC(=O)Nc1cccc(C)c1C)C(=O)Cn1c(=O)cnc2ccccc21 | 17% | ? | · | · | -20%
Cc1ccc(/C=C/C(=O)N2CC(=O)Nc3ccccc32)o1 | -18% | -37% | 16µM* | ? | -16%
CN1CCN(/N=C/c2ccc(N(C)c3ccccc3)cc2)CC1 | -3% | ? | -7% | -16% | -2%
NC(=O)c1ccccc1NC(=O)/C=C/C(=O)O | 9% | 2% | 1% | 28% | -11%
Clc1ccccc1Cn1c(/C=C/c2ccco2)nc2ccccc21 | -7% | 18µM* | ? | 11µM* | ·
N/C(=N\N=C/c1ccc(F)cc1)N/N=C\c1ccc(F)cc1 | -2% | ? | -1% | ? | 4%
SMILES | ELG1 DNA repair | MCF10A rerep | VP16 counter | RORgamma inh | SW480 rerep
O=C(/C=C/c1ccccc1)c1ccc(O)cc1 | · | · | ? | 11µM* | ·
COC(=O)c1ccc(-c2ccc(F)cc2)nc1C | ? | -6% | -23% | -2% | 29µM*
CNC(=S)NNC(=O)c1ccccc1Br | 3% | -4% | ? | 13µM* | 5%
Oc1ccccc1N1CCN(Cc2ncc(-c3ccccc3)o2)CC1 | 0% | -2% | -9% | 3% | -3%
O=C1/C(=C\c2ccc(Cl)cc2)CCC1CNc1ccc(Cl)cc1 (configuration not stated) | · | 5.8µM* | · | · | ?
O=C(CSc1nc2ccc([N+](=O)[O-])cc2s1)c1ccc2ccccc2c1 | 0% | 1% | 8% | -10% | -6%
Cc1ccc(C)c(OCCC(=O)OCC(=O)Nc2ccc(Cl)cn2)c1 | 9% | -1% | · | · | 18µM*
Cc1ccc(-c2nc(NC(=O)c3nn(C)cc3[N+](=O)[O-])sc2C)cc1 | 16µM* | ? | -4% | -2% | 1%
CCC(=O)N1CCN(c2ccc(NC(=O)COc3ccccc3[N+](=O)[O-])cc2)CC1 | 23µM* | 0% | 2% | 6% | -8%
Nc1ccc(S(=O)(=O)NCc2ccccn2)cc1 | -7% | ? | 6% | 0% | 2%
Cc1cccc(CN2CCCC(C(=O)N3CCCCC3)C2)c1 (configuration not stated) | 6% | 14% | 2% | 2% | -8%
O=C(Cn1c2ccccc2c(=O)c2ccccc21)Nc1cccc(F)c1 | 4% | 12µM* | -2% | 4% | 18µM*
COc1ccccc1NC(=S)NC(=O)Cc1ccc(Cl)cc1 | 21% | 6% | 4.5µM* | 7.1µM* | -2%
CN1CCN(C(=S)NC(=O)c2ccc(C(C)(C)C)cc2)CC1 | 8% | 0% | 2.5µM* | 1.4µM* | 2%
O=C(Nc1ccc(Oc2ccc3ccccc3c2)cc1)c1ccco1 | ? | ? | 10µM* | -95% | 13%
COc1cccc(CN2CCN(Cc3cccc4c3OCO4)CC2CCO)c1 (configuration not stated) | ? | 1% | 7.9µM* | 7.1µM* | -141%
CCc1cccc(NS(=O)(=O)c2csc(C(N)=O)c2)c1 | -2% | ? | ? | ? | 0%
Cc1cccc(CC2SC(N)=NC2=O)c1 (configuration not stated) | 18% | 3% | -2% | -2% | 3%
Cc1ccc(OCC(=O)N2N=C(c3ccncc3)CC2(O)C(F)(F)F)cc1C (configuration not stated) | -30% | ? | -15% | 4µM* | ?
CC(=O)/C=C\c1cn(-c2ncc(C(F)(F)F)cc2Cl)c2ccccc12 | -20% | ? | -3% | 25% | ?
CCOC(=O)C1=NN(C(=O)c2ccc(OC)cc2)C(O)(c2ccc(Cl)cc2)C1 (configuration not stated) | -3% | ? | ? | 10µM* | ?
CC1CCCCC12NC(=S)N(c1ccccc1)N2 (configuration not stated) | ? | ? | 4% | ? | 12%
